Shown are actives, neighbours in structure and some others; about 1.7% of the full set was active somewhere.
LDHA block: inhibitors of human lactate dehydrogenase A | P00338 | purified LDHA, NADH/diaphorase-resazurin fluorescence; stronger effect = lower value | activity change, % (values are at about 110 or 230 µM) | hit rate 0.15% among 480,000; in the data active = activity change below about -30%; inconclusive = mostly about -25% to -30%
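LDH5 2 nM; NADH 0.06 mM, pyruvate 0.2 mM; 200 mM Tris pH 7.4, EDTA, Tween-20; 5 min RT. Detection: diaphorase 0.133 mg/mL + resazurin 37 µM, fluorescence ex540/em590 at 0 and 20 min; normalized to enzyme-free and DMSO wells.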
GLP-1R agonist: activates the human GLP-1 receptor | P43220 | HEK293 GLP-1R CRE-luciferase, luminescence, 4-6 h; cells express a hypersensitive GLP-1R form | Potency, µM (doses to about 45.6 µM), hits mostly activators | hit rate 0.007% among 380,000 | AID 624172
PTHR1 ag: activates the human parathyroid hormone receptor PTHR1; Q03431; HEK293 GP2 PTHR1 cells, GloSensor cAMP luminescence, 1 h; Potency, µM (series often up to 115 µM), usual class: activators; hit rate 0.075% among 410,000; AID 743266; also: nearly all actives have a fitted effect of over 55% in size
Target sequence (Q03431 whole entry, looked up): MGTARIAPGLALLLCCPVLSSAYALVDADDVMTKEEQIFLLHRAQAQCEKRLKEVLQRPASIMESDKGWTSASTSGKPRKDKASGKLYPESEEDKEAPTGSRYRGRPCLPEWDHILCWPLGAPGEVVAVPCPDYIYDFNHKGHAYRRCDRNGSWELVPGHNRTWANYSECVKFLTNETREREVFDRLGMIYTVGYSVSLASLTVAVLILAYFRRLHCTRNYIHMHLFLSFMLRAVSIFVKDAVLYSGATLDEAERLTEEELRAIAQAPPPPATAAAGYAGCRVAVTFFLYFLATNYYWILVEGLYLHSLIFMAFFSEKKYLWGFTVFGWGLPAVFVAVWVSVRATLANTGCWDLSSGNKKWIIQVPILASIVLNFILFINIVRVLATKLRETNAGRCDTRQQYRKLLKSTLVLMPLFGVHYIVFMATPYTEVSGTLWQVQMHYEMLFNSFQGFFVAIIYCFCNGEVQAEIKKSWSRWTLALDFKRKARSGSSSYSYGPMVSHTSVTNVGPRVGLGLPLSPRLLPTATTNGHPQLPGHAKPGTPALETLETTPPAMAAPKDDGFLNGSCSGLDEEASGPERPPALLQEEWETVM
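HEK-293-derived GP2 cells expressing PTHR1 and a GloSensor cAMP reporter, 3,000/well, plated overnight, given luciferin plus IBMX (each 0.5 mM as added) for 1 h at 37 °C, then compound for 1 h at 37 °C. Luminescence was read after 15 min at room temperature.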
HEK293 tox: cytotoxic in the GLP-1 receptor inverse agonist counter-screen | HEK293 cAMP-luciferase reporter cells, luminescence, 24 h | Potency, µM (doses to about 38.3 µM), actives largely listed as inhibitors | hit rate 0.13% among 410,000 | AID 624418;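 also: loss of luciferase light is scored as toxicity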
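Cells in DMEM/10% Nu serum/1% pen-strep, 1536-well format. Pre-incubated 12 h, dosed with 23 nL compound, incubated a further 24 h. Luciferase detection, 12 min at room temp, luminescence.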
mIDH1 inhibitor: human IDH1 R132H inhibition. O75874. IDH1-R132H enzyme, NADPH consumption, diaphorase/resazurin fluorescence. Potency, µM (top dose mostly 76.6 µM), usual class: inhibitors. hit rate 0.093% among 390,000. AID 602179; also: nearly all actives have a fitted effect of over 65% in size
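IDH1-R132H (0.5 ug/mL dispensed) in pH 7.5 Tris buffer was preincubated 30 min with compound, then given a substrate mix of 0.016 mM NADPH and 2 mM alpha-KG for 80 min at room temperature; remaining NADPH was read by diaphorase/resazurin fluorescence.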
GLP1R inv ag: inverse agonists of human GLP-1 receptor; P43220; Potency, µM (top dose mostly 38.3 µM), usual class: inhibitors; HEK293 GLP-1R CRE-luciferase, luminescence, 24 h; GLP-1R form is constitutively active; hit rate 1.6% among 410,000; also: nearly all actives have a fitted effect of over 55% in size
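Inverse agonism was detected as reduced cAMP-driven luciferase luminescence after 24 h compound treatment. The cells were HEK293 clones expressing constitutively active human GLP-1R with the reporter. Reporter-only and GPR119 cell lines served as counterscreen controls.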
Large screens that a line does not name were inactive. Unless noted, calls follow the shape of the dose curve; as a rule, active = well fitted curve in the direction sought with a large enough effect; inconclusive = small, poorly fitted or top-dose-only effect, or another doubt; inactive = no such curve, though single readings can be large; an effect the other way counts as inactive or inconclusive.

CCC(=O)NC(C)c1ccc(OC)cc1 (stereo unspecified)	none (no result: GLP-1R agonist, PTHR1 ag, HEK293 tox, mIDH1 inhibitor, GLP1R inv ag)
CC1CCN(CC(=O)Nc2ccccc2-c2ccccc2)CC1	none
CC(=O)OC1CCN(CCc2ccccc2)C(C)C1C (stereo unspecified)	none (no result: GLP-1R agonist, PTHR1 ag, HEK293 tox, mIDH1 inhibitor, GLP1R inv ag)
COc1ccc2oc(C(=O)NCc3ccccc3CN3CCCC3)c(C)c2c1	GLP1R inv ag inconclusive
O=C(CSc1nnc2ccc(-c3ccc4c(c3)OCO4)nn12)NCc1ccccc1Cl	none (no result: GLP-1R agonist, PTHR1 ag, HEK293 tox, mIDH1 inhibitor, GLP1R inv ag)
CN1CC(c2ccccc2)C2(SC(=S)N(Cc3ccco3)C2=O)C12C(=O)Nc1ccccc12 (stereo unspecified)	HEK293 tox inconclusive, GLP1R inv ag inconclusive
CC(C)(C)OC(=O)N1CCC(c2c(C(=O)Nc3cccc(C(F)(F)F)c3)cnn2-c2ccc(F)cc2F)CC1	GLP1R inv ag 5µM (no result: GLP-1R agonist)
CC(C)(C)SCCNC(=O)/C=C/c1ccc(F)cc1	none
COc1ccc(-c2cc(-c3cc(C)ccc3O)[nH]n2)cc1	HEK293 tox inconclusive, GLP1R inv ag 10µM
Cc1nc(SCc2cccc(C(=O)O)c2)nc2c1CCCC2	GLP1R inv ag 8.91µM
OC(Cc1ccccc1Br)c1ncc(-c2cccc(C(F)(F)F)c2)[nH]1 (stereo unspecified)	GLP1R inv ag 10µM (no result: mIDH1 inhibitor)
Cc1ccc(C(NC(=O)C2CCCCC2)c2c(O)ccc3ccccc23)cc1 (stereo unspecified)	HEK293 tox inconclusive, GLP1R inv ag 4.47µM
CCCn1nc(C(=O)Nc2ncc(Cc3ccc(Cl)cc3)s2)ccc1=O	none (no result: GLP-1R agonist, PTHR1 ag, HEK293 tox, mIDH1 inhibitor, GLP1R inv ag)
Cc1cc(O)cc(O)c1-c1onc(C(F)(F)F)c1-c1cscn1	GLP1R inv ag 7.9µM
CCCCN(Cc1ccccc1)c1ncnc2nc[nH]c12	GLP1R inv ag inconclusive
COc1cc([N+](=O)[O-])ccc1NC(=O)NCC1CCN(Cc2ccc(Cl)cc2)CC1	HEK293 tox inconclusive, GLP1R inv ag 10µM
CNC(=O)NC(=O)C(C)N1CCN(c2oc(C3CC3)nc2C#N)CC1 (stereo unspecified)	none (no result: GLP-1R agonist, PTHR1 ag, HEK293 tox, mIDH1 inhibitor, GLP1R inv ag)
Cc1c(CN(C)C)c2c(n1C)C(=O)c1ccc(Br)cc1-2	HEK293 tox 8.9µM
CC1CCCCN1C(=O)CSc1nc2ccccc2nc1Cc1ccc(Cl)cc1 (stereo unspecified)	GLP1R inv ag 5.01µM (no result: GLP-1R agonist)
Cc1cc(/C=C2\SC(=S)N(C)C2=O)c(C)n1-c1ccc(O)cc1	GLP1R inv ag 1.41µM
CC(=O)N(CCCN(C)C)CCC(C)CCC=C(C)C (stereo unspecified)	GLP1R inv ag 4µM
COC(=O)C1=C(CN2CCN(c3ccccn3)CC2)NC(=O)NC1c1cccc(OC)c1 (stereo unspecified)	none (no result: GLP-1R agonist, PTHR1 ag, HEK293 tox, mIDH1 inhibitor, GLP1R inv ag)
CC1CCCCN1C(=O)CSc1nc(C2CC2)nc2ccccc12 (stereo unspecified)	HEK293 tox inconclusive, GLP1R inv ag 7.94µM
Cc1cc(C)n(CC(O)Cn2c3ccccc3c3ccccc32)c(=O)n1 (stereo unspecified)	none
COc1ccc(-c2cc(-c3ccc(C)cc3)n[nH]2)c(O)c1	GLP1R inv ag inconclusive
O=C(CN1CCCCCCC1)NC(=O)NC1CCCCC1	GLP1R inv ag 4µM
COc1cc(NC(=O)NCc2ccc(Cl)cc2Cl)cc(OC)c1OC	none (no result: GLP-1R agonist, PTHR1 ag, HEK293 tox, mIDH1 inhibitor, GLP1R inv ag)
CC(=O)C1=C(c2ccc(Br)cc2)C(=O)c2ccccc2C1=O	HEK293 tox 3.5µM, GLP1R inv ag inconclusive
COc1ccc(CC(=O)Oc2ccc3cc(Br)ccc3c2)cc1OC	none (no result: GLP-1R agonist, PTHR1 ag, HEK293 tox, mIDH1 inhibitor, GLP1R inv ag)
COc1ccc(-c2oc(NC(=O)CSc3ncn[nH]3)c(C#N)c2-c2ccc(OC)cc2)cc1	none
O=S(=O)(c1cccs1)N1CCN(CC(O)COc2cccc(Br)c2)CC1 (stereo unspecified)	GLP1R inv ag 8.9µM

Screening results: PubChem BioAssay, National Center for Advancing Translational Sciences (NCATS)
